# In all, about 2,100 compounds went through this assay and about 260 (12%) were called active. Roughly 58% stayed inconclusive and do not appear here. Calls come from the whole dose curve; as a rule, active = well fitted cell-killing curve with a large enough effect; inconclusive = small, poorly fitted or top-dose-only effect, or effect the other way; inactive = flat fitted curve, though single readings scatter. The list shows a part of the results.
# Experiment: Viability Counterscreen for Confirmatory qHTS for Inhibitors of ATXN expression; note: nearly all actives have a fitted effect of over 50% in size
# Conditions: HEK-293 ATXN2-luc cells viability, CellTiter-Fluor, 24 h; activity change, negative = cytotoxicity: at the top concentration
# Summary of the method: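 Cells with an ATXN2-luciferase reporter were dosed in a dilution series for 24 h at 37 degrees C. Viability was read first with Gly-Phe-AFC at 25 uM final (fluorescence, ex 405/em 540), then SteadyGlo luminescence. Medium-only wells defined 100% inhibition.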
# Potency is the fitted concentration of half-maximal effect.
SMILES,"activity change, negative = cytotoxicity",Potency
Clc1ccc(SCc2cc(N3CCOCC3)nc(-c3ccccn3)n2)cc1,,10 µM (active)
COC(=O)c1ccccc1S(=O)(=O)NNC(=O)Nc1ccccc1,3.46% (inactive),
COCCCn1c(N)c(-c2nc3ccccc3n2C)c2nc3ccccc3nc21,-3.25% [at 57.5 µM] (inactive),
N#C/C(=C\C=C\c1ccccc1[N+](=O)[O-])C(=O)NC1CCCCC1,,20 µM (active)
CCOC(=O)c1c(C)nn(-c2ccc(NC(=O)/C=C/C(=O)O)cc2)c1C,-10.3% [at 57.5 µM] (inactive),
Cc1cnc(NC(=O)C2CC(=O)N(c3cccc(Cl)c3)C2)s1 (stereo not given),-21% (inactive),
CCc1cc(C)cc(OCCNC(=O)c2cncc(Br)c2)c1,-9.86% [at 57.5 µM] (inactive),
FC(F)(F)c1nc(-c2cccs2)ncc1-c1nnnn1-c1ccc(Cl)cc1,,35.5 µM (active)
COC(=O)C1=C(C)N(Cc2ccccc2)C(=NCCc2cccnc2)N[C@H]1c1ccc(Br)cc1,,22.4 µM (active)
COc1ccc(NS(=O)(=O)c2ccc(C(=O)Nc3c(C)n(C)n(-c4ccccc4)c3=O)cc2)cc1,-6.96% (inactive),
Cc1cccc(/C=C/C(=O)c2ccc([N+](=O)[O-])o2)c1,,3.55 µM (active)
CC(C)CC(=O)NC(=S)NNC(=O)c1ccc(NC(=O)C2CCCCC2)cc1,4.48% (inactive),
O=C(CSc1nnnn1-c1ccccc1)Nc1nsc(-c2ccccc2)n1,-13.5% [at 57.5 µM] (inactive),
Cc1cc2c(c(/C=C/C(=O)c3ccccc3)c1)OC1(C=C2)Oc2ccccc2C(=O)N1C (stereo not given),,25.1 µM (active)
O=C1Nc2c(Br)cc(Br)c3cccc1c23,-20.9% [at 57.5 µM] (inactive),
CCc1cc(-c2[nH]ncc2-c2ccc(OC)cc2)c(O)cc1O,-9.53% (inactive),
O=C(CSCC(=O)Nc1ccccc1)N/N=C/c1c(O)ccc2ccccc12,-27.8% (inactive),
COc1ccc(Br)cc1C(=O)Nc1ccccc1N1CCN(C(=O)c2ccccc2)CC1,-13.6% (inactive),
O=C(N/N=C/c1ccccc1O)/C(=C/c1ccccc1)CCO,-4.41% (inactive),
C/C(=N\Nc1cc(N2CCOCC2)nc(C)n1)c1cccc([N+](=O)[O-])c1,-4.32% (inactive),
Cc1ccc(C(=O)N2CCN(c3ccc(NC(=S)NC(=O)c4cccs4)cc3)CC2)cc1,-13.9% (inactive),
CCCOc1ccccc1C1NC(=O)NC(C)=C1C(=O)OCc1ccccc1 (stereo not given),-14% (inactive),

SMILES,"activity change, negative = cytotoxicity",Potency
Cc1ccc(NC(=O)CNc2cccc(Br)c2)cc1S(=O)(=O)N1CCOCC1,-29.9% (inactive),
Cn1c2c(c(=O)n(C)c1=O)C(C(F)(F)F)(C(F)(F)F)N=C(CCC1CCCCC1)N2,,20 µM (active)
Brc1cnc2nc(SCc3nc4ccccc4[nH]3)[nH]c2c1,-3.43% (inactive),
COc1cccc(OCC(=O)Nc2cc(Cl)ccc2Oc2ccccc2)c1,6.08% (inactive),
COc1ccc(C)cc1Nc1nc(C)nc2sc(C)cc12,-13.3% (inactive),
O=C(N/N=C\c1c(O)ccc2ccccc12)c1ccc(S(=O)(=O)N2CCCCC2)cc1,-12.7% [at 57.5 µM] (inactive),
O=C(NCCc1csc(-c2ccc(Cl)cc2)n1)c1ccco1,-29% [at 57.5 µM] (inactive),
COc1cc(N)ccc1Nc1c2ccccc2nc2ccccc12,,31.6 µM (active)
O=C(CC1NCCc2ccccc21)Nc1ccc(Cl)cc1 (stereo not given),11.4% (inactive),
O=C(Nc1ccccc1C(=O)Nc1nnc(C(F)(F)F)s1)c1ccccc1,,3.98 µM (active)
COc1ccc(OC)c(C(=O)/C=C/c2ccccc2C(F)(F)F)c1,-23.1% (inactive),
N#Cc1ccccc1NC(=O)C1SC(=Nc2ccccc2)C(C(=O)Nc2ccc(Cl)cc2)=C1N (stereo not given),3.17% (inactive),
Cc1ccc(Nc2c(-c3ccccn3)nc3cccc(C)n23)cc1,,8.91 µM (active)
COc1ccc(C(=O)/C=C/c2cccc(OCc3ccccc3)c2)cc1CSCC(=O)O,-25.6% (inactive),
O=C(Nc1cccc(S(=O)(=O)N2CCOCC2)c1)c1ccc2c(=O)n3c(nc2c1)CCCCC3,-27.9% (inactive),
O=C(NC(Nc1nc2ccc([N+](=O)[O-])cc2s1)(C(F)(F)F)C(F)(F)F)c1ccccc1,,2.24 µM (active)
O=C(Cc1coc2cc3c(cc12)CCC3)OCC(=O)N1CCCC1=O,-16.8% [at 57.5 µM] (inactive),
CC1CCN(Cc2c(C(=O)N/N=C/c3cc(Cl)ccc3O)nnn2-c2nonc2N)CC1,-9.41% (inactive),
Cc1cc(O)c(C(C)C)cc1N=Cc1ccc(N(C)C)cc1,-5.37% (inactive),
COc1ccccc1OCCN1CSC(=S)N(C)C1,,20 µM (active)
COc1ccc(C(=O)N/N=C/c2ccc(N(C)c3ccccc3)cc2)cc1,8.41% (inactive),
C(=N\Nc1nc2ccccc2[nH]1)/c1cccc2nccnc12,-11.6% (inactive),

SMILES,"activity change, negative = cytotoxicity",Potency
CCN1C(=O)/C(=C/c2nc3ccccc3c(=O)n2-c2ccccc2)c2ccccc21,,25.1 µM (active)
CC(C)n1c(NCc2cc(Cl)ccc2O)nc2ccccc21,-0.178% (inactive),
COc1cc(/C=C2\SC(=O)N(CC(=O)Nc3ccccc3F)C2=O)cc(Cl)c1O,6.65% (inactive),
C[C@@H]1ON(C)[C@H]2C[C@H]3c4[nH]c5ccc(-c6ccc7c(c6)OCO7)cc5c4CCN3C(=O)[C@@H]12,-27.8% [at 57.5 µM] (inactive),
CN(CCc1ccccc1)c1cc2c(c3c1ccn3C)C1CCC2O1 (stereo not given),-26.3% [at 57.5 µM] (inactive),
O=c1c2c3c(sc2ncn1/N=C/c1ccc([N+](=O)[O-])o1)CCCC3,,3.55 µM (active)
CC(C)c1cccc(C(C)C)c1Nc1cn[nH]c1,-9.61% (inactive),
CC(C)=CCc1c(O)cc2oc3c(CC=C(C)C)c(O)c(O)c(CC=C(C)C)c3c(=O)c2c1O,-29.3% (inactive),
COC(=O)C(Cc1ccc(O)cc1)NC(=O)C(C)Oc1ccccc1 (stereo not given),-13.2% [at 57.5 µM] (inactive),
CC(=O)Nc1ccc(Nc2c3ccccc3nc3ccccc23)cc1,,17.8 µM (active)
COc1ccc(C)cc1NC(=O)C(Sc1nnc(-c2ccncc2)n1-c1ccc(Cl)cc1)c1ccccc1 (stereo not given),-12.9% (inactive),
O=S(=O)([N-]c1nc2ccccc2nc1-[n+]1ccc(Cc2ccccc2)cc1)c1ccc(Br)s1,,7.94 µM (active)
COc1ccc(OCc2cccc(C(=O)Nn3cc([N+](=O)[O-])cn3)c2)cc1,-7.7% (inactive),
CN(c1ccc(OCC(=O)N2CCN(c3ccc(F)cc3)CC2)cc1)S(=O)(=O)c1cccs1,-11.9% (inactive),
COc1ccc(Cl)cc1NC(=O)Nc1cccc([N+](=O)[O-])c1C,-5.63% (inactive),
O=C(CSc1nnc(-c2ccc(Br)cc2)o1)Nc1cccc(C(=O)O)c1,-4.75% [at 57.5 µM] (inactive),
CCCc1nc(NC2CCCCC2)c(C#N)c2c1COC(C)(C)C2,4.08% (inactive),
CNc1ccccc1C(=O)OC(C)C(=O)Nc1ccc(Cl)cn1 (stereo not given),5.42% (inactive),
OC[C@@H]1[C@@H](c2ccc(F)cc2)C(c2ccccc2)=NN1c1ccccc1,28.7% [at 57.5 µM] (inactive),
CN(CC(=O)Nc1cccc(F)c1)CC(=O)Nc1cccc2ccccc12,-16.6% [at 57.5 µM] (inactive),
CCN(CC)c1ccc(/C=C/c2cccc[n+]2C)c(OC)c1,,12.6 µM (active)
